# Experiments:
# Experiment in all cases: SPOT peptide array binding signal intensity (averaged, normalized) (arbitrary units (background-subtracted, floor 0; scale differs between SH3 domains)); higher = stronger binding of the SH3 domain to the peptide
# AgAbp1 = target: AgAbp1
# Summary of the method: (§1)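 GST-SH3 fusions from four yeast species, purified on glutathione Sepharose, were incubated at 10 μg/ml overnight at 4°C on membranes of synthetic 15-mer peptides in which cysteines were replaced with serines. Binding signal is the normalized, background-subtracted spot intensity averaged over replicates, in domain-specific arbitrary units.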
# AgBbc1 = target: AgBbc1
# Summary of the method: as §1
# AgBem1-D1 = target: AgBem1-D1
# Summary of the method: as §1
# AgBzz1-D1 = target: AgBzz1-D1
# Summary of the method: as §1
# AgBzz1-D2 = target: AgBzz1-D2
# Summary of the method: as §1
# AgCyk3 = target: AgCyk3
# Summary of the method: as §1
# AgFus1 = target: AgFus1
# Summary of the method: as §1
# AgHof1 = target: AgHof1
# Summary of the method: as §1
# AgHse1 = target: AgHse1
# Summary of the method: as §1
# AgLsb1 = target: AgLsb1
# Summary of the method: as §1
# AgLsb4 = target: AgLsb4
# Summary of the method: as §1
# AgMyo5 = target: AgMyo5
# Summary of the method: as §1
# AgNbp2 = target: AgNbp2
# Summary of the method: as §1
# AgRvs167 = target: AgRvs167
# Summary of the method: as §1
# AgSho1 = target: AgSho1
# Summary of the method: as §1
# AgSla1-D1-D2 = target: AgSla1-D1-D2
# Summary of the method: as §1
# AgSla1-D3 = target: AgSla1-D3
# Summary of the method: as §1
# CaAbp1-D1 = target: CaAbp1-D1
# Summary of the method: as §1
# CaAbp1-D2 = target: CaAbp1-D2
# Summary of the method: as §1
# CaBbc1 = target: CaBbc1
# Summary of the method: as §1
# CaBem1-D1 = target: CaBem1-D1
# Summary of the method: as §1
# CaBzz1-D1 = target: CaBzz1-D1
# Summary of the method: as §1
# CaBzz1-D2 = target: CaBzz1-D2
# Summary of the method: as §1
# CaCyk3 = target: CaCyk3
# Summary of the method: as §1
# CaFus1 = target: CaFus1
# Summary of the method: as §1
# CaHof1 = target: CaHof1
# Summary of the method: as §1
# CaHse1 = target: CaHse1
# Summary of the method: as §1
# CaLsb1 = target: CaLsb1
# Summary of the method: as §1
# CaLsb4 = target: CaLsb4
# Summary of the method: as §1
# CaMyo5 = target: CaMyo5
# Summary of the method: as §1
# CaNbp2 = target: CaNbp2
# Summary of the method: as §1
# CaRvs167 = target: CaRvs167
# Summary of the method: as §1
# CaRvs167-3 = target: CaRvs167-3
# Summary of the method: as §1
# CaSho1 = target: CaSho1
# Summary of the method: as §1
# CaSla1-D1-D2 = target: CaSla1-D1-D2
# Summary of the method: as §1
# CaSla1-D3 = target: CaSla1-D3
# Summary of the method: as §1
# ScAbp1 = target: ScAbp1
# Summary of the method: as §1
# ScBbc1 = target: ScBbc1
# Summary of the method: as §1
# ScBem1-D1 = target: ScBem1-D1
# Summary of the method: as §1
# ScBzz1-D1 = target: ScBzz1-D1
# Summary of the method: as §1
# ScBzz1-D2 = target: ScBzz1-D2
# Summary of the method: as §1
# ScCyk3 = target: ScCyk3
# Summary of the method: as §1
# ScFus1 = target: ScFus1
# Summary of the method: as §1
# ScHof1 = target: ScHof1
# Summary of the method: as §1
# ScHse1 = target: ScHse1
# Summary of the method: as §1
# ScLsb1 = target: ScLsb1
# Summary of the method: as §1
# ScLsb2 = target: ScLsb2
# Summary of the method: as §1
# ScLsb3 = target: ScLsb3
# Summary of the method: as §1
# ScLsb4 = target: ScLsb4
# Summary of the method: as §1
# ScMyo3 = target: ScMyo3
# Summary of the method: as §1
# ScMyo5 = target: ScMyo5
# Summary of the method: as §1
# ScNbp2 = target: ScNbp2
# Summary of the method: as §1
# ScPex13 = target: ScPex13
# Summary of the method: as §1
# ScRvs167 = target: ScRvs167
# Summary of the method: as §1
# ScSho1 = target: ScSho1
# Summary of the method: as §1
# ScSla1-D1-D2 = target: ScSla1-D1-D2
# Summary of the method: as §1
# ScSla1-D3 = target: ScSla1-D3
# Summary of the method: as §1
# SpAbp1-D1 = target: SpAbp1-D1
# Summary of the method: as §1
# SpBbc1 = target: SpBbc1
# Summary of the method: as §1
# SpBzz1-D1 = target: SpBzz1-D1
# Summary of the method: as §1
binder,measurement,setting,value
NFFRKKLGIPRKLKR,SPOT peptide array binding signal intensity,AgAbp1,227
same,SPOT peptide array binding signal intensity,AgBbc1,12
same,SPOT peptide array binding signal intensity,AgBem1-D1,94
same,SPOT peptide array binding signal intensity,AgBzz1-D1,20
same,SPOT peptide array binding signal intensity,AgBzz1-D2,45
same,SPOT peptide array binding signal intensity,AgCyk3,1.5
same,SPOT peptide array binding signal intensity,AgFus1,142
same,SPOT peptide array binding signal intensity,AgHof1,13.2
same,SPOT peptide array binding signal intensity,AgHse1,1980
same,SPOT peptide array binding signal intensity,AgLsb1,3.5
same,SPOT peptide array binding signal intensity,AgLsb4,99
same,SPOT peptide array binding signal intensity,AgMyo5,2
same,SPOT peptide array binding signal intensity,AgNbp2,44
same,SPOT peptide array binding signal intensity,AgRvs167,5.33
same,SPOT peptide array binding signal intensity,AgSho1,73
same,SPOT peptide array binding signal intensity,AgSla1-D1-D2,368
same,SPOT peptide array binding signal intensity,AgSla1-D3,1.5
same,SPOT peptide array binding signal intensity,CaAbp1-D1,1000
same,SPOT peptide array binding signal intensity,CaAbp1-D2,1180
same,SPOT peptide array binding signal intensity,CaBbc1,31.5
same,SPOT peptide array binding signal intensity,CaBem1-D1,4
same,SPOT peptide array binding signal intensity,CaBzz1-D1,47.5
same,SPOT peptide array binding signal intensity,CaBzz1-D2,26
same,SPOT peptide array binding signal intensity,CaCyk3,≤ 0
same,SPOT peptide array binding signal intensity,CaFus1,729
same,SPOT peptide array binding signal intensity,CaHof1,0.5
same,SPOT peptide array binding signal intensity,CaHse1,37.2
same,SPOT peptide array binding signal intensity,CaLsb1,1
same,SPOT peptide array binding signal intensity,CaLsb4,≤ 0
same,SPOT peptide array binding signal intensity,CaMyo5,0.75
same,SPOT peptide array binding signal intensity,CaNbp2,189
same,SPOT peptide array binding signal intensity,CaRvs167,8.83
same,SPOT peptide array binding signal intensity,CaRvs167-3,47
same,SPOT peptide array binding signal intensity,CaSho1,447
same,SPOT peptide array binding signal intensity,CaSla1-D1-D2,11
same,SPOT peptide array binding signal intensity,CaSla1-D3,2.5
same,SPOT peptide array binding signal intensity,ScAbp1,146
same,SPOT peptide array binding signal intensity,ScBbc1,4.5
same,SPOT peptide array binding signal intensity,ScBem1-D1,14
same,SPOT peptide array binding signal intensity,ScBzz1-D1,9
same,SPOT peptide array binding signal intensity,ScBzz1-D2,13.5
same,SPOT peptide array binding signal intensity,ScCyk3,53
same,SPOT peptide array binding signal intensity,ScFus1,314
same,SPOT peptide array binding signal intensity,ScHof1,1.25
same,SPOT peptide array binding signal intensity,ScHse1,1910
same,SPOT peptide array binding signal intensity,ScLsb1,13.5
same,SPOT peptide array binding signal intensity,ScLsb2,8
same,SPOT peptide array binding signal intensity,ScLsb3,103
same,SPOT peptide array binding signal intensity,ScLsb4,3
same,SPOT peptide array binding signal intensity,ScMyo3,≤ 0
same,SPOT peptide array binding signal intensity,ScMyo5,0.5
same,SPOT peptide array binding signal intensity,ScNbp2,68
same,SPOT peptide array binding signal intensity,ScPex13,0.5
same,SPOT peptide array binding signal intensity,ScRvs167,2.33
same,SPOT peptide array binding signal intensity,ScSho1,473
same,SPOT peptide array binding signal intensity,ScSla1-D1-D2,38.5
same,SPOT peptide array binding signal intensity,ScSla1-D3,6.25
same,SPOT peptide array binding signal intensity,SpAbp1-D1,462
same,SPOT peptide array binding signal intensity,SpBbc1,3
same,SPOT peptide array binding signal intensity,SpBzz1-D1,50
